TEAD-YAP inh = TEAD-YAP interaction inhibition; actives 1.4% (n = 640,000); inhibition, % at 9.12 µM; HEK-TIYL cells, TEAD-Gal4/YAP UAS-luciferase luminescence; in the data active means inhibition above about 32%;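 further: 0% = median of test compound wells and 100% = reference inhibitor wells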
MITF primary = blocks human microphthalmia-associated transcription factor. actives 0.91% (n = 650,000). inhibition, % at 2.6 µM. AlphaScreen MITF homodimerization, bead proximity signal. O75030; in the data active means inhibition above about 50%;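 further: 0% = vehicle wells with protein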
FBW7 act = human FBW7 E3 ligase activation, primary screen; actives 0.13% (n = 650,000); Q969H0; AlphaScreen FBW7–phospho-cyclin E peptide binding, activator screen; normalized activity (activation), % at 26.1 µM; in the data active means normalized activity above about 1.9%;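 further: purified mutant Fbw7 with reduced substrate affinity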
Target sequence (Q969H0 whole entry, looked up): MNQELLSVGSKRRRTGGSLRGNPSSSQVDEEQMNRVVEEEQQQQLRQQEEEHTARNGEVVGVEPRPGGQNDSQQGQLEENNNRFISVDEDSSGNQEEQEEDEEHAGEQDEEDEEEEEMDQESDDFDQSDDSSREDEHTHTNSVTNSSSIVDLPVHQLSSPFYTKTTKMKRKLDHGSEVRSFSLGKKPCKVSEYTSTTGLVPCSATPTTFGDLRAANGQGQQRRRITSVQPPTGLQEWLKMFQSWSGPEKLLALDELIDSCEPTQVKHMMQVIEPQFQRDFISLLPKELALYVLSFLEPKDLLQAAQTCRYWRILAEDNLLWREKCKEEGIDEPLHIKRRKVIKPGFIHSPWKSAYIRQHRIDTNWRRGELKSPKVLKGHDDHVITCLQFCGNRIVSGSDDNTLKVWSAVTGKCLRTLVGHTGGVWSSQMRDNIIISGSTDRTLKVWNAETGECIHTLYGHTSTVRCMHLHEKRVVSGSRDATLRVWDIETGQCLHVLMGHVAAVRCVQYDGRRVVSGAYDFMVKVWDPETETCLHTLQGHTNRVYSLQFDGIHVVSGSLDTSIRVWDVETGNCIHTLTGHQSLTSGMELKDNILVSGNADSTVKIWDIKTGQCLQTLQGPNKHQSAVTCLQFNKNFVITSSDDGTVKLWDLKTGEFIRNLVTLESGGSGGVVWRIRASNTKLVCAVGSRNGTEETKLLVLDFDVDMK
GPR151 activ = activates the human receptor GPR151. Q8TDV0. PathHunter beta-arrestin GPR151 cells, luminescence. activation, % at 11.2 µM. actives 1% (n = 650,000); in the data active means activation above about 4.9%;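 further: 0% = median of compound wells and 100% = cells with positive control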
GPR151 confirm = confirmation of human GPR151 activators. shares compounds with GPR151 activ. activation, % at 11.2 µM. GPR151 PathHunter beta-arrestin cells, luminescence, 90 min; % of EA-reagent control over plate median. AID 1508609. 6,700 tested, under 10 active;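 active means mean percent activation across replicates above the confirmation screen cutoff of 4.91%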
GPR119 ag = activates human GPR119 in a GPR151 counter-screen; activation, % at 11.2 µM; actives 0.3% (n = 6,700); shares compounds with GPR151 activ; GPR119 PathHunter beta-arrestin cells, luminescence, 90 min; 0 = compound-well median, 100 = enzyme-acceptor control;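 active means mean percent activation in the counterscreen above 29.09%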;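 further: counterscreen on off-target GPR119 to flag nonselective hits from the GPR151 activator screen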
* = called active by the depositor; nt = not tested or not shown. An excerpt weighted towards active compounds, which were near 3.4% of everything screened.

SMILES	TEAD-YAP inh	MITF primary	FBW7 act	GPR151 activ	GPR151 confirm	GPR119 ag
COc1ccc(/C=N\NC(=O)COc2c(C)cccc2C)cc1OC	-4.4	1.9	-0.2	9.9*	0.5	13.3
Oc1ccc(CCNc2nc(NC3CCN(Cc4ccccc4)CC3)nc3c2ncn3-c2ccsc2)cc1	24.6	2.4	-0.1	5.6*	0.4	9.2
O=C(Nc1ccnn1C1CCN(Cc2ccccc2F)CC1)C1CCCC1	-8.6	-0.4	-0.1	5.3*	-1.2	-16.4
Cc1ccc2c(c1)c(NC(=O)c1ccno1)nn2Cc1ccc(C#N)cc1	-8.2	-11.7	-0.2	0.4	nt	nt
CC(C)[C@@H](OCc1ccccc1)[C@H](C)/C=N/O[C@H](C)c1cn([C@H](CO)Cc2ccccc2)nn1	nt	-1.3	-0.1	6.1*	-0.5	5.3
COc1cccc(COC(=O)c2n[nH]c3ccccc23)c1	-14.6	5.4	-0.1	6.9*	-1.3	-8.5
O=C(CSc1ccc(F)cc1)Nc1cc(Cl)ccc1O	9.8	12.8	-0.1	6.4*	0.4	-0.4
Cc1ccc(C(c2nnnn2CCc2ccccc2)N2CCOCC2)cc1 (stereo not given)	5.2	-18.5	0.0	6.8*	0.6	-1.2
O=C(CC(NCc1ccccc1)C(=O)O)Nc1cc(Cl)ccc1Cl (stereo not given)	0.7	-0.4	0.3	7.2*	0.2	14.5
COc1ccc(NC(=O)Nc2ccc(F)cc2F)c([N+](=O)[O-])c1	-13.6	-10.2	-0.1	5.0*	0.4	5.9
C=CCNCCC1CCC(=O)N1Cc1ccc(C)o1 (stereo not given)	-0.8	13.8	0.8	2.6	nt	nt
COc1cccc(NC(=O)c2ccc(-c3cccc(OC)c3)nc2N2CCOCC2)c1	-12.9	15.4	0.0	1.3	nt	nt
O=C1/C(=c2\sc3nc4ccccc4n3c2=O)c2ccccc2N1Cc1ccccc1	-9.5	-0.3	0.0	7.2*	0.5	-11.9
CCOc1ccc(S(=O)(=O)NCC(c2ccco2)S(=O)(=O)c2ccc(C)cc2)cc1 (stereo not given)	0.0	11.2	0.3	8.4*	-1.3	-11.3
COc1cccc(Oc2nc(N)[nH]c(=O)c2Br)c1	0.6	-3.6	-0.2	-0.1	nt	nt
CCc1c(C)nc2cc(-c3ccc(OC)c(OC)c3)nn2c1NCCCn1ccnc1	-51.1	12.8	0.1	6.3*	1.1	9.0
CCOC(=O)c1ccc(N2C(=O)C(=O)/C(=C(/O)c3ccc(OC)cc3)C2c2ccc(C)cc2)cc1 (stereo not given)	3.2	-3.6	0.4	-1.4	nt	nt
COc1ccc(-c2nnc3n2N=C(c2ccccc2)CS3)cc1	-0.4	14.3	0.2	-1.2	nt	nt
c1ccc(-n2cnc3c(NCc4cccnc4)nc(-c4ccc(N5CCOCC5)nc4)nc32)cc1	46.5*	-0.4	0.1	5.7*	-0.8	-10.4
COc1ccc(-n2ccc(-c3sc(NCc4ccncc4)nc3C)n2)cc1	7.6	-0.6	-0.1	-0.7	nt	nt
CCOc1ccc(O)c(/C=N/NC(=O)/C(=C\c2cccs2)NC(=O)c2ccccc2)c1	8.3	-1.2	0.1	-0.2	nt	nt
COCC(=O)N1CCC(Oc2ccc(C(=O)NCCCN3CCCC3)cc2)CC1	-0.6	-10.0	0.0	2.3	nt	nt
Cn1c(CCNC(=O)CCc2nnc(Cc3c[nH]c4ccccc34)o2)nc2ccccc21	1.7	8.6	0.1	0.1	nt	nt
CNc1cc([N+](=O)[O-])ccc1N/C=C\C(=O)c1ccc(OC)cc1OC	-19.8	15.8	0.0	5.8*	0.3	-1.4
CC(=O)Nc1ccc(NC(=O)COc2ccc(Cl)cc2Br)cc1	-21.6	7.2	0.0	5.1*	0.2	15.3
SMILES	TEAD-YAP inh	MITF primary	FBW7 act	GPR151 activ	GPR151 confirm	GPR119 ag
O=C(NCc1ccccc1Cl)c1nnc(-c2ccccc2)o1	-13.6	6.0	0.0	5.0*	0.4	-4.5
O=C(N/N=C/c1cccs1)C1CC(=O)N(c2ccc(Cl)cc2)C1 (stereo not given)	1.4	-17.0	0.3	11.8*	-0.1	13.5
O=C(Nc1ccc(Cl)c(C(F)(F)F)c1)c1ccc2c(=O)n(Cc3cccc(Br)c3)c(=S)[nH]c2c1	-0.1	19.1	-0.1	6.2*	-0.7	-3.4
O=C(NCCNc1ccc([N+](=O)[O-])cc1C(F)(F)F)c1cccc(Cl)c1	1.6	-8.7	0.2	-0.6	nt	nt
CCCCC1=CC2=C(c3ccco3)C(=O)C(C)(OC(=O)c3ccc(OC)cc3)C(=O)C2=CO1 (stereo not given)	nt	20.7	0.1	-0.8	nt	nt
Cc1[nH]c2ccccc2c1C(Nc1nccs1)c1ccc(F)cc1 (stereo not given)	-27.6	4.0	-0.1	0.4	nt	nt
CCCCc1nnc2sc(NC(=O)c3ccc(F)cc3)nn12	0.9	-10.6	0.1	5.6*	0.2	-6.5
COC(=O)C1=C(C)OC(N)=C(C#N)C1c1ccc(Cl)cc1Cl (stereo not given)	5.2	20.0	0.8	-1.7	nt	nt
Cc1ccc(S(=O)(=O)N2CCc3ccc(NC(=O)COc4ccccc4F)cc3C2)cc1	1.8	-0.3	0.1	0.8	nt	nt
COC(=O)c1cc(C(=O)Nc2cc(Cl)ccc2C)cc([N+](=O)[O-])c1	1.8	9.8	0.3	2.1	nt	nt
c1cncc(-c2cc(NCc3ccco3)nc(-c3ccncc3)n2)c1	3.1	17.8	0.1	5.1*	-1.2	-16.0
O=C(NCCN1CCCC1)C1(S(=O)(=O)c2ccc(Cl)cc2)CC1	5.2	-0.1	0.2	0.8	nt	nt
C#CC(C)(C)OC(=O)Nc1ccc([N+](=O)[O-])cc1	-15.4	-1.0	0.1	0.2	nt	nt
COc1cccc(-c2nc(C(N)=O)c3[nH]c(=O)n(-c4cccc(C)c4)c3n2)c1	7.1	-4.2	0.0	-0.8	nt	nt
Cc1ccc(-c2ccc3c(c2)CC(CNC(=O)CCc2ccco2)O3)nc1 (stereo not given)	-44.9	-1.4	-0.1	6.4*	1.0	13.5
CCc1ccc(-n2c(=S)sc3c(=O)[nH]c(SCc4ccc(C)cc4C)nc32)cc1	6.6	1.1	0.0	0.8	nt	nt
NS(=O)(=O)c1ccc(NC(=S)NCc2ccc3c(c2)OCO3)cc1	-2.3	-11.5	-0.1	9.1*	-0.3	2.1
COc1ccc(C2CC(=O)C3=C(C2)NC(C)=C(C(=O)OC2CCCCC2)C3c2ccc([N+](=O)[O-])cc2)cc1OC (stereo not given)	6.7	13.8	-0.1	0.7	nt	nt
COC(=O)c1ccccc1NC(=O)CCSCCC(=O)Nc1ccccc1C(=O)OC	0.6	-4.1	0.2	6.3*	-0.7	-7.0
O=C1NC(=O)C(=Cc2ccc(OS(=O)(=O)c3ccc(Cl)cc3)cc2)C(=O)N1	-5.2	13.4	-0.1	-0.8	nt	nt
Oc1c(C=Nc2ccc(I)cc2)sc2ccccc12	13.8	9.5	0.1	0.2	nt	nt
C=CCN(CC(=O)O)S(=O)(=O)c1ccc(C)c(C)c1	3.7	5.5	0.3	6.6*	1.4	17.2
c1ccc(-c2noc(CCC3CCCC3)n2)cc1	0.2	1.1	0.0	11.7*	-0.9	-8.5
